Experimental findings from PubChem BioAssay (Tox21) are described below.

Values joined by “and” are separate entries in the source; they are usually repeats but may differ in a detail not shown here. Equal entries are not always repeated. Values without a mark were called inactive. Records with an inconclusive call do not appear. Active and inactive are the calls of the source. Unless noted, calls come from the whole dose curve; as a rule, active = well fitted curve in the direction sought with a large enough effect in the repeat runs; inconclusive = weak or mixed curves; inactive = no such curve, though single readings can be large; an effect the other way counts as inactive or inconclusive.

A short description of assay [1]: qHTS assay for small molecule agonists of the p53 signaling pathway - cell viability (AID 651633; calls by dose curve; note: nearly all actives have a fitted effect of over 30% in size; note: potency is the fitted concentration of half-maximal effect). In short, it runs like this:
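p53RE-bla cells were treated with compound for 16 hours at 37 C. Cytotoxicity was then measured as CellTiter-Glo luminescence after 30 min at room temperature.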

A short description of assay [2]: qHTS assay for small molecules that induce genotoxicity in human embryonic kidney cells expressing luciferase-tagged ATAD5 - cell viability (AID 651634; calls by dose curve; note: nearly all actives have a fitted effect of over 25% in size; note: potency is the fitted concentration of half-maximal effect). In short, it runs like this:
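HEK293T cells carrying luciferase-tagged ATAD5, 2,000 cells/well, exposed to compound for 15.5 hr at 37C. Viability read as live-cell protease activity by CellTiter-Fluor fluorescence after 30 min at 37C.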

Assay [3] can be described thus: qHTS assay for small molecule disruptors of the mitochondrial membrane potential - cell viability (AID 720634; calls by dose curve; note: nearly all actives have a fitted effect of over 20% in size; note: potency is the fitted concentration of half-maximal effect). In short, it runs like this: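 HepG2 cells, 2,000 per well, attached overnight, then treated 1 hr at 37 C, 5% CO2. Viability read as ATP by CellTiter-Glo luminescence after 30 min at room temperature. Read in the same wells as the m-MPI membrane-potential dye assay.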

Assay [4] can be described thus: qHTS assay to test for compound auto fluorescence at 590 nm (red) in HepG2 cells (AID 720674). In short, it runs like this: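 Seeding: 2,000 HepG2 cells/well, MEM/10% FBS, overnight 37 C. Dosing: compound vs DMSO. Incubation: 1 hr, 37 C, 5% CO2. Read: fluorescence 540 ex/590 em, Rose Bengal sodium as red reference.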
Assay [5] is described as follows: qHTS assay to test for compound auto fluorescence at 535 nm (green) in HepG2 cells (AID 720675).
A short description of assay [6]: qHTS assay to test for compound auto fluorescence at 460 nm (blue) in HEK293 cells (AID 720678). In short, it runs like this:
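Triamterene serves as the blue fluorophore standard. Compound signal at 405/460 nm is read in HEK293 wells (2,000 cells, 10% dialyzed FBS) after overnight treatment at 37C.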

Assay [7] in a line: qHTS assay to test for compound auto fluorescence at 590 nm (red) in HEK293 cells (AID 720679). In short, it runs like this:
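We plated HEK293 cells in 10% dialyzed FBS medium, let them adhere for 4-5 hr, then added 23 nL compound. Overnight at 37C and 5% CO2 preceded fluorescence measurement at 540/590nm.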

A short description of assay [8]: qHTS assay for small molecules that induce genotoxicity in human embryonic kidney cells expressing luciferase-tagged ATAD5 (AID 651632). Note: nearly all actives have a fitted effect of over 15% in size. In short, it runs like this:
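HEK293T cells carrying luciferase-tagged ATAD5 were given compound or DMSO vehicle and incubated 16 hr at 37C, 5% CO2. Luciferase activity was read after 30 min at room temperature with Amplite; a rise signals genotoxic stress.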

Assay [9] in a line: qHTS assay for small molecule disruptors of the mitochondrial membrane potential (AID 720635). Note: potency is the fitted concentration of half-maximal effect. In short, it runs like this: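 HepG2 cells exposed to compound 1 hr at 37C, then Mito-MPS dye 30 min. Ratio read of aggregate (540/590 nm) versus monomer (490/535 nm) fluorescence.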
% is set by controls: 0 for no effect and ±100 for the full control effect.

Consider `N#CC(Cl)Cl`, for which the Potency entry in assay [1], in [2], in assay [3] and in assay [6] was “inactive” throughout. For the same compound, the outcome in assay [4], in assay [5] and in assay [7] was inactive.
As for `N#C/C=C/C#N`, the Potency result in assay [1], in assay [3] and in [6] was “inactive” in each case. For the same compound, the compound was classed as inactive in assay [4], in [5] and in assay [7].
Consider `CC(C)OC(=O)C(O)(c1ccc(Cl)cc1)c1ccc(Cl)cc1`, for which the Potency result in assay [8], in assay [2] and in assay [6] was “inactive” throughout. In assay [9], the Potency was 24.3 µM (active). Moreover, the outcome in [4], in assay [5] and in assay [7] was inactive.
As to `N#CCCC(Br)(C#N)CBr` (stereo unspecified), the Potency entry in [1] and in [6] was “inactive” throughout. Besides, the Potency in assay [9] is 61.1 µM (active). The result in assay [4], in assay [5] and in assay [7] was inactive.
On to `Oc1cc(Cl)c(Cl)c(Cl)c1`, for which the Potency entry in assay [8], in assay [2] and in [6] was “inactive” each time. Also, the Potency in assay [9] is 2.31 µM (active). The compound was classed as inactive in assay [4], in assay [5] and in assay [7].
Regarding `O=C(O)C1C2CCC(O2)C1C(=O)O` (stereo unspecified), the Potency result in assay [1], in assay [2] and in assay [6] was “inactive” throughout. Besides, the compound was called inactive in assay [4], in assay [5] and in assay [7].
Take `ClC1=C(Cl)[C@]2(Cl)[C@H]3[C@H]([C@H]4C=C[C@H]3C4)[C@@]1(Cl)C2(Cl)Cl`: the Potency result in assay [8], in assay [2] and in assay [6] was “inactive” each time. The Potency in assay [9] was 43.3 µM (active). Further, the result in [4], in [5] and in assay [7] was inactive.
As to `CCCCCCCCCCCCCCCCCCn1cc[n+](C)c1`, the Potency entry in assay [8], in [2] and in assay [6] was “inactive” in each case. The Potency in [9] is 9.63 µM (active). For the same compound, the outcome in [4], in assay [5] and in [7] was inactive.
Take `O=C(Nc1ccc2[nH]ccc2c1)c1cc2cc(F)ccc2n1Cc1cccc(F)c1`: the Potency result in assay [8] and in assay [6] was “inactive” in each case. The Potency in [9] is 0.686 µM (active). Besides, the outcome in assay [4], in [5] and in [7] was inactive.
Take `CCCCN(CCCC)C(=S)[S-].CCCCN(CCCC)C(=S)[S-].[Zn+2]`: the Potency in assay [1] is 9.44 µM (active) and 61.1 µM (active); in assay [9], 27.3 µM (active). Moreover, the Potency entry in [3] and in assay [6] was “inactive” each time. Besides, the compound was classed as inactive in [4], in [5] and in assay [7].
As for `C[C@H]1CC[C@@H]2[C@@H](C)[C@H]3[C@H](C[C@H]4[C@@H]5CC=C6CC(O[C@@H]7O[C@H](CO)[C@H](O)[C@H](O[C@@H]8O[C@H](CO)[C@@H](O)[C@H](O)[C@H]8O)[C@H]7O[C@H]7O[C@@H](C)[C@H](O)[C@@H](O)[C@H]7O)CC[C@]6(C)[C@H]5CC[C@]34C)N2C1` (stereo partly specified), the Potency in assay [2] was 26.6 µM (active) and 63.1 µM (active); in assay [3], 18.8 µM (active) and 70.8 µM (active); in assay [9] it was 18.8 µM (active) and 35.5 µM (active). Besides, the compound was called inactive in assay [4], in assay [5] and in assay [7]. The Potency entry in [6] was “inactive”.
For the compound `[Hg+2].[I-].[I-]`, the Potency in [1] was 61.1 µM (active); in assay [2] it was 61.1 µM (active); in [3], 48.6 µM (active); in assay [9], 17.2 µM (active). For the same compound, the call in assay [4], in [5] and in [7] was inactive. Besides, in [6], the Potency result was “inactive”.
With `CCCSP(=O)(OCC)SCCC`, the Potency entry in assay [2], in [3] and in [6] was “inactive” each time. For the same compound, the result in assay [4], in assay [5] and in assay [7] was inactive.
Regarding `C=CC(=O)OCCCCOC(=O)C=C`, in [2], the Potency is 54.5 µM (active). Besides, the Potency result in assay [3], in assay [9] and in assay [6] was “inactive” throughout. Besides, the result in assay [4], in assay [5] and in assay [7] was inactive.
Consider `CCOP(=O)(NC(C)C)Oc1ccc(SC)c(C)c1` (stereo unspecified), for which the result in assay [4], in [5] and in [7] was inactive. Further, the Potency result in [6] was “inactive”.
With `CC(C)C1CCC(Cc2ccc(Cl)cc2)C1(O)Cn1cncn1` (stereo unspecified), the Potency entry in assay [8] and in assay [6] was “inactive” in each case. For the same compound, the values for the Potency in assay [2] and in assay [9] were 53.9 µM (active) and 15.2 µM (active), respectively. In addition, the call in [4], in [5] and in [7] was inactive.
`CC1(c2ccc(Oc3ccccc3)cc2)OC(=O)N(Nc2ccccc2)C1=O` (stereo unspecified): the Potency result in assay [8], in assay [2] and in assay [6] was “inactive” each time. Further, in [9], the Potency is 3.88 µM (active). The compound was classed as inactive in [4], in assay [5] and in [7].
Regarding `Fc1ccc(Oc2ccnc3cc(Cl)cc(Cl)c23)cc1`, the Potency result in assay [8], in assay [2] and in assay [6] was “inactive” each time. Further, in assay [9], the Potency was 30.6 µM (active). Also, the call in [4], in assay [5] and in [7] was inactive.
Consider `CN(C)S(=O)(=O)N(SC(F)(Cl)Cl)c1ccccc1`, for which the Potency entry in [8] and in [6] was “inactive” throughout. Besides, the results for the Potency in assay [3] and in assay [9] were 61.1 µM (active) and 4.86 µM (active), respectively. Also, the compound was called inactive in assay [4], in assay [5] and in [7].
`CCCCCCCCc1ccc(O)cc1`: the Potency in assay [1] was 12.3 µM (active); in assay [3], 15.4 µM (active); in assay [9], 4.89 µM (active). The Potency entry in assay [2] and in assay [6] was “inactive” throughout. Moreover, the compound was classed as inactive in [4], in assay [5] and in assay [7].
On to `CC(=O)[O-].[Tl+]`, for which the Potency in assay [1] is 43.5 µM (active). Besides, the outcome in assay [4], in assay [5] and in assay [7] was inactive. The Potency entry in assay [6] was “inactive”.
Consider `CC(=O)[O-].CC(=O)[O-].[Hg+2]`, for which the values for the Potency in [1] and in [2] were 1.93 µM (active) and 54.5 µM (active), respectively. For the same compound, the compound was called inactive in assay [4], in assay [5] and in assay [7]. Also, the Potency entry in assay [6] was “inactive”.
For `CN(C)C(=S)[S-].CN(C)C(=S)[S-].[Cu+2]`, the Potency result in assay [1] and in [3] was “inactive” each time. In addition, the values for the Potency in [2] and in [9] were 0.836 µM (active) and 0.592 µM (active), respectively. In addition, the fluorescence, relative to Rose Bengal in [4] was 0.166% [at 18.6 µM]. The fluorescence, % of fluorescein control in [5] was -0.0148% [at 18.6 µM]. For the same compound, the fluorescence, % of triamterene in [6] was -0.0228% [at 18.6 µM]. Also, the fluorescence, % of fluorescent control in assay [7] is 0.0936% [at 18.6 µM].
For the compound `O=[N+]([O-])c1cc(C(F)(F)F)c(Cl)c([N+](=O)[O-])c1Cl`, the Potency in [1] is 27.3 µM (active); in [2] it was 24.3 µM (active); in assay [3], 15.4 µM (active); in assay [9], 13.7 µM (active). Also, the compound was called inactive in [4], in assay [5] and in assay [7]. In assay [6], the Potency result was “inactive”.
Regarding `O=C/C(Cl)=C(/Cl)C(=O)O`, the Potency entry in [1], in assay [2] and in [6] was “inactive” in each case. In addition, the Potency is 61.1 µM (active) in assay [3]; 24.3 µM (active) and 38.6 µM (active) in [9]. For the same compound, the call in [4], in [5] and in assay [7] was inactive.
As to `O=[N+]([O-])O.O=[N+]([O-])O.[Cd]`, the Potency in [2] was 1.22 µM (active). The result in assay [4], in [5] and in [7] was inactive. Moreover, in assay [6], the Potency result is “inactive”.
On to `CC(C)[C@H](C(=O)OC(C#N)c1cccc(Oc2ccccc2)c1)c1ccc(OC(F)F)cc1` (stereo partly specified), for which the Potency entry in assay [8], in assay [2] and in assay [6] was “inactive” in each case. Also, in assay [9], the Potency is 17.2 µM (active). For the same compound, the compound was called inactive in [4], in assay [5] and in [7].
